Screening data: PubChem BioAssay, National Center for Advancing Translational Sciences (NCATS)
Many of the other results were omitted from the sample, so hits are more common in it than they were.
Glioma ERSR ind – ER stress response induction in glioma | 0.02% of 420,000 active | U87-MG GRP78 promoter luciferase reporter, 16 h | Potency, µM, for the others: at the top dose activation, most hits filed as activators; also: series mostly up to about 76 µM; % of control where 0% means no effect; nearly all actives have a fitted effect of over 35% in size
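ERSR induction read as luciferase luminescence (Bright-Glo, 10 min at room temperature) in stably transfected human U87-MG glioma cells exposed to compounds for 16 h, using GRP78 as sensor.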
VDR inh – vitamin D3 receptor (human) inhibition | P11473 | VDR-SRC2-3 peptide fluorescence polarization, 2 h | Potency, µM, for inactives: max response, negative = inhibition, usual class: inhibitors | 0.93% of 400,000 active | AID 504847; also: % is scaled to controls: 0 for no effect and ±100 for the full control effect
Target sequence (P11473 whole entry, looked up): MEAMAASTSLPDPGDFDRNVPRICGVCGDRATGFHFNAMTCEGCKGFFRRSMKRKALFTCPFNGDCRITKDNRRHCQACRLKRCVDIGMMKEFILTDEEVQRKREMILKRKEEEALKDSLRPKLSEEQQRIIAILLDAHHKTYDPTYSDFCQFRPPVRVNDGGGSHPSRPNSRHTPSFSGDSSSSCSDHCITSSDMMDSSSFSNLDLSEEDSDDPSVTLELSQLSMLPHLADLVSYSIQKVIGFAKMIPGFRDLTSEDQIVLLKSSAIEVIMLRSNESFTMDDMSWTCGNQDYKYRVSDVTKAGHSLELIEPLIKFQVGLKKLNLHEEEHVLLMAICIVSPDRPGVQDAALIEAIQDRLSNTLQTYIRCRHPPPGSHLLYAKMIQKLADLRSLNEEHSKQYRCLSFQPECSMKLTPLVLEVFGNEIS
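Reagent solutions, kept cold and dark, are dispensed first; compounds are then pinned in at 23 nl, plates briefly spun, and incubated 2 h at ambient temperature. Inhibition of VDR–SRC2-3 peptide binding is read by fluorescence polarization.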
12-LOX inh – ALOX12 (human) lipoxygenase inhibition; P18054; purified 12hLO, xylenol orange hydroperoxide absorbance; Potency, µM (titrated, usually from 108 µM), for inactives: at the top dose activity change, negative = inhibition, usual class: inhibitors; 1.1% of 580,000 active; AID 1671190; also: % is scaled to controls: 0 for no effect and ±100 for the full control effect
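Purified human 12hLO at 150 nM in 25 mM Hepes, 0.01% Triton X-100, pH 7.0, preincubated 15 min at room temperature with compound. Reaction started with 40 uM arachidonic acid, 30 min at room temperature. Hydroperoxide measured by Fe-xylenol orange, 573/405 nm absorbance ratio.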
G9a block – blocks human histone lysine methyltransferase G9a; Q96KQ7; G9a H3K9 monomethylation, AlphaScreen, 2 h; Potency, µM (titrated, usually from 102 µM), inactives show top-dose activity, negative = inhibition, actives largely listed as inhibitors; 8.8% of 350,000 active; AID 504332; also: % is scaled to controls: 0 for no effect and ±100 for the full control effect; nearly all actives have a fitted effect of over 75% in size
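Readings reflect AlphaScreen signal from monomethyl-H3K9 antibody detection. HMT at 20 nM; substrate b-H3K9 500 nM; cofactor SAM 20 uM; 2 h RT reaction; compounds tested as titrations in qHTS with 15 min preincubation.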
Sfp PPTase inh – blocks B. subtilis Sfp PPTase activity; Q9F4F7; Biochemical Sfp PPTase activity, qHTS; Potency, µM, without a hit: largest response in the series, negative = inhibition, actives largely listed as inhibitors; 3.5% of 310,000 active; AID 1490;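 also: the enzyme is Sfp with the accession as filed and its product quenches rhodamine fluorescence; 0% = enzyme reaction without inhibitor and -100% = no enzyme wells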
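Step 1, compound plus 15 nM Sfp-PPTase, 15 min, room temperature. Step 2, add rhodamine-CoA (5 uM) and BHQ-2-YbbR (12.5 uM). Step 3, read 525/598 nm fluorescence at 0 and 30 min.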
* marks the source's active call; other numbers are inactive results; [ ] = another dose, or the depositor's remark. Calls follow the shape of the dose curve; as a rule, active = well fitted curve in the direction sought with a large enough effect; inconclusive = small, poorly fitted or top-dose-only effect, or another doubt; inactive = no such curve, though single readings can be large; an effect the other way counts as inactive or inconclusive. Potency is read from the fitted curve at half-maximal effect.

Results for Cc1[nH][nH]c(=O)c1C(c1ccc(-c2cccc(Cl)c2)o1)c1c(C)[nH][nH]c1=O ?
Glioma ERSR ind: 1%; VDR inh: inconclusive; Sfp PPTase inh: 45µM*

What do the screens show for `O[C@H]1CCCC[C@@H]1NC1CCN(c2nc3ccc(Cl)cc3s2)CC1`?
12-LOX inh: -21%

How did C=CCOC(=O)C1=C(C)NC(=S)NC1/C=C/c1ccccc1 (stereo not drawn) do in these assays?
Glioma ERSR ind: -1%; VDR inh: -20%; 12-LOX inh: -26%; G9a block: 11%; Sfp PPTase inh: -9%

How did CCOC(=O)C(NC(=O)C1Cc2ccccc2C(=O)O1)C(=O)OCC (stereo not drawn) do in these assays?
12-LOX inh: 28%

What do the screens show for `CCCC(=O)Nc1cccc(-c2nc3cc(C)cc(C)c3o2)c1C`?
12-LOX inh: 3%

Results for O=C(CSc1nc2cc(Cl)c(Cl)cc2[nH]1)c1ccc2c(c1)OCO2 ?
Glioma ERSR ind: -4%; VDR inh: 13%; 12-LOX inh: inconclusive; G9a block: 11µM*; Sfp PPTase inh: inconclusive

Results for N#CC1(NC(=O)COc2cccc(C(F)(F)F)c2)CCCCC1 ?
12-LOX inh: 8%

What do the screens show for `Cc1nc(Nc2ccccc2F)c2oc3ccccc3c2n1`?
Glioma ERSR ind: 0%; VDR inh: 4%; 12-LOX inh: -65%; G9a block: 32µM*; Sfp PPTase inh: -3%

How did COC(=O)[C@H](CCSC)NC(=O)c1ccc(NC[C@@H](N)CS)cc1-c1ccccc1 do in these assays?
Glioma ERSR ind: -8%; VDR inh: 10µM*; Sfp PPTase inh: inconclusive

Results for Cc1nc(NC(C)C)sc1C(=O)NCc1ccco1 ?
12-LOX inh: 26%

What do the screens show for `Cc1ccc(C)c(NC(=O)CN(C)C(=O)CSCc2c(C)noc2C)c1`?
Glioma ERSR ind: -3%; VDR inh: -22%; 12-LOX inh: -9%; G9a block: 32µM*

How did O=C(O)/C(=C\c1ccc(-c2ccc(F)cc2)o1)c1ccccc1 do in these assays?
Glioma ERSR ind: 2%; VDR inh: -3%; 12-LOX inh: 4%; G9a block: inconclusive; Sfp PPTase inh: 8.9µM*

How did O=C(CCOc1ccccc1Cl)N1CCC(c2nnc3n2CCC3)CC1 do in these assays?
12-LOX inh: 7%

How did CN(Cc1ccco1)C(=O)NCc1ccc(F)cc1 do in these assays?
12-LOX inh: -5%

How did O=C(/C=C/c1ccccc1)N(Cc1ccc2[nH]ccc2c1)C1CC1 do in these assays?
12-LOX inh: -18%

Results for CC(C)NC(=S)N/N=C/C(Cl)=C/c1ccccc1 ?
12-LOX inh: -25%

What do the screens show for `C=C(Cl)COc1ccc2c(CC)cc(=O)oc2c1`?
Glioma ERSR ind: -2%; VDR inh: -20%; 12-LOX inh: 2%; G9a block: 2%[59 µM]; Sfp PPTase inh: 6%

What do the screens show for `CCOc1ccc(CNc2ccc(N3CCN(Cc4ccccc4)CC3)cc2)cc1`?
Glioma ERSR ind: -1%; VDR inh: 1%; 12-LOX inh: -11%; Sfp PPTase inh: -9%

Results for CCOC(=O)C1=C(CC)OC(N)=C(C#N)C1c1cccs1 (stereo not drawn) ?
Glioma ERSR ind: 0%; VDR inh: 12%; 12-LOX inh: inconclusive; G9a block: 50µM*; Sfp PPTase inh: -8%

How did O=C(c1noc2c1CCc1ccccc1-2)N1CCc2ccccc2C1 do in these assays?
G9a block: 3%[12.7 µM]; Sfp PPTase inh: 1µM*

How did COc1ccccc1C(=O)C1CCCN(C(=O)c2cn3cc(Cl)ccc3n2)C1 (stereo not drawn) do in these assays?
Glioma ERSR ind: 2%; VDR inh: -7%; 12-LOX inh: inconclusive; G9a block: 28µM*; Sfp PPTase inh: 8%

How did O=C1CCN(N=Nc2cccc(Cl)c2)N1 do in these assays?
G9a block: 0.79µM*; Sfp PPTase inh: 9%

Results for CCc1nc2ccccc2c(C(=O)OCC(=O)NC(=O)NC(C)C)c1C ?
12-LOX inh: -11%
